Source: PubChem BioAssay (NCI)
Compounds without any hit were thinned out: in the full panel of roughly 83,000, 20% have a hit.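 Testing used 96-well plates and a 48-hour single-concentration exposure. Example: -40 means 40% of the starting cells died.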 Active and inactive are the calls of the source. The calls were made as follows: active = growth percent below 10; inactive = the rest.

tested on: T-47D breast; test: NCI-60 one-dose screen, 48 h (100 = growth as untreated, 0 = no growth, -100 = all killed); conditions: 10 µM unless noted

| Structure (SMILES) | growth |
| --- | --- |
| COc1ccc(Cl)cc1Nc1nc(C(F)(F)F)ccc1C(=O)N/N=C/c1ccccc1Cl | -22.5% (active) |
| N#Cc1c(-c2ccccc2)nc2c(c(-c3ccccc3)nn2-c2ccccc2)c1-c1ccc(N2CCOCC2)cc1 | 96.7% (inactive) |
| O=C(CCCCCCCCC(=O)N/N=C\c1cc(Cl)ccc1O)N/N=C\c1cc(Cl)ccc1O | 28.2% (inactive) |
| CC12CCC(/C(=C/NNc3ccc([N+](=O)[O-])cc3[N+](=O)[O-])C1=O)C2(C)C (stereo unspecified) | 56.8% (inactive) |
| Nc1ccc([N+](=O)[O-])cc1N=C/C=C/c1ccccc1 | 66.2% (inactive) |
| CC1CN=C(c2cccc(-c3ccc(-c4ccccc4)o3)c2)N1 (stereo unspecified) | -31.8% (active) |
| CCCCc1oc2ccccc2c1C(=O)c1ccc(O)cc1 | 75.3% (inactive) |
| Cc1cc2oc(=O)cc(CP(=O)(O)O)c2cc1O | 98.8% (inactive) |
| CCOC(=O)C1=C(C)N=C2SC=C(c3ccccc3)N2[C@H]1c1cn[nH]c1-c1ccc(Cl)cc1 | 38.8% (inactive) |
| CCN1C(=S)N(CC)C2C1NC(=S)N2/N=C/C=C/c1ccccc1OC (stereo unspecified) | 59.4% (inactive) |
| CC(=O)N/C(=C1/OC(C(O)C(O)C(O)CO)CN1C)[P+](c1ccccc1)(c1ccccc1)c1ccccc1 (stereo unspecified) | 103% (inactive) |
| CCn1cc(C(=O)N/N=C/c2ccc(Br)cc2)c(=O)c2cc(F)c(N3CCNC(C)C3)c(F)c21 (stereo unspecified) | 64.1% (inactive) |
| CCNc1nc(-c2ccc(F)cc2)c(C#N)c(=O)n1C | 39.3% (inactive) |
| C(/C=C/c1ccccc1)=Nc1ccc(CCc2ccc(N=C/C=C/c3ccccc3)cc2)cc1 | 97.5% (inactive) |
| O=C(N/N=C/c1ccc([N+](=O)[O-])cc1)c1ccc2nc(-c3ccc(Cl)cc3)[nH]c2c1 | 10.5% (inactive) |
| Fc1ccc(CNc2c3ccccc3nc3ccccc23)cc1 | 31.1% (inactive) |
| O=C(CSc1nnc2sc(Nc3cccc(Cl)c3)nn12)c1ccc(F)cc1 | 76.4% (inactive) |
| Cn1c(=O)c2c(nc(NC3=NS(=O)(=O)c4ccccc43)n2Cc2ccccc2)n(C)c1=O | 115% (inactive) |
| O=c1nc(Nc2nc3ccccc3s2)[nH]c(=O)c2ccccc12 | 78.9% (inactive) |
| c1ccc2cc(Cn3c[n+](Cc4ccc5ccccc5c4)c4ccccc43)ccc2c1 | -8.43% (active) |
| Cc1[nH]c(/C=C/C(=O)c2ccc(C(F)(F)F)c(F)c2)c(C)c1C(=O)NCC(C)C | 88.2% (inactive) |
| O=C(Nc1cccc(NC(=O)C2CCCCC2)c1)c1ccccn1 | 95.7% (inactive) |
| CCOC(=O)c1c2c(n3ccccc13)C(=O)c1ncccc1C2=O | 41.8% (inactive) |
| COc1ccc(C(c2cc(OC)c(OC)c(OC)c2)N2CCN(Cc3ccccc3)CC2)cc1 (stereo unspecified) | 75.1% (inactive) |
| CN(C)c1ccc(/C=C2/C=C(c3ccccc3)OC2=O)cc1 | 86.9% (inactive) |
| C#CC#CC#CC#CC#CC#CC#CC#CCC1OCC(COC(=O)O[C@@H](C(=O)O[C@H]2C[C@@]3(O)[C@@H](OC(=O)c4ccccc4)[C@@H]4[C@]5(OC(C)=O)CO[C@@H]5C[C@H](O)[C@@]4(C)C(=O)[C@H](OC(C)=O)C(=C2C)C3(C)C)[C@@H](NC(=O)c2ccccc2)c2ccccc2)O1 (stereo partly specified) | 36.6% (inactive) |
